A selection: hits, their analogues and other compounds. The true share with any hit is near 1.7%.
LYPLA1 counter: blocks human lysophospholipase 1, a PME1 counter-screen. recombinant LYPLA1, FP-Rh probe fluorescence polarization. inhibition, % at 5.9 µM. hit rate 0.16% among 320,000. AID 2174;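 active means inhibition above the mean of all tested compounds plus 3 SD, set per campaign, cut at about 14% in these data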;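 further: inhibitors block serine hydrolase probe labeling of LYPLA1 so polarization falls; 0% = enzyme with DMSO and 100% = wells lacking LYPLA1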
Target sequence (O75608 whole entry, looked up): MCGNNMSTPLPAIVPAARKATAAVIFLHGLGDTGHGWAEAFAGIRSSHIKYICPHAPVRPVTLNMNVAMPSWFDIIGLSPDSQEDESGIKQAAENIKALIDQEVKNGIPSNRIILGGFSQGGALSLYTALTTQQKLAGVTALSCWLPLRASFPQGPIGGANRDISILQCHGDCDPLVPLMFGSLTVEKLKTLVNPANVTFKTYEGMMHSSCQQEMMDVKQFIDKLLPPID
PAD4 inh: PAD4 (human) enzyme inhibition; recombinant PAD4, RCA probe fluorescence polarization; inhibition, % at 6.36 µM; hit rate 0.41% among 330,000; AID 485272;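 active means percent inhibition above a cutoff equal to the mean of all tested compounds plus 3 SD, cut at about 15% in these data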;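 further: 0% = PAD4 with RCA probe and DMSO and 100% = probe without PAD4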
Fam108B inh: blocks mouse Fam108B hydrolase in RBBP9 counter-screen | hit rate 0.33% among 300,000 | AID 1947 | inhibition, % at 9.51 µM | recombinant Fam108B, FP-Rh probe fluorescence polarization;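 active means inhibition above the screen mean inhibition plus 3 SD, computed separately per campaign, cut at about 18% in these data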;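 further: inhibitors lower polarization as less probe binds the enzyme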
PME-1 primary: blocks human protein phosphatase methylesterase 1; hit rate 0.53% among 320,000; recombinant PME-1, FP-Rh probe fluorescence polarization; inhibition, % at 5.9 µM;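 active means inhibition above the campaign mean of all compounds plus 3 SD, cut at about 26% in these data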;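 further: competitive labeling of PME-1 active site by serine hydrolase directed probe; 0% = PME-1 with DMSO and 100% = wells lacking PME-1 enzyme; inhibitors block probe labeling so polarization falls and inhibition rises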
GSTO1 counter: counter-screen for RBBP9 inhibitors: inhibitors of human GSTO1; P78417; recombinant GSTO1, activity-based probe fluorescence polarization; inhibition, % at 5.96 µM; hit rate 1.1% among 300,000;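 active means inhibition above the campaign mean inhibition plus 3 SD, cut at about 35% in these data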;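 further: 0% = GSTO1-1 with DMSO and 100% = wells lacking GSTO1-1 enzyme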
Target sequence (P78417 whole entry, looked up): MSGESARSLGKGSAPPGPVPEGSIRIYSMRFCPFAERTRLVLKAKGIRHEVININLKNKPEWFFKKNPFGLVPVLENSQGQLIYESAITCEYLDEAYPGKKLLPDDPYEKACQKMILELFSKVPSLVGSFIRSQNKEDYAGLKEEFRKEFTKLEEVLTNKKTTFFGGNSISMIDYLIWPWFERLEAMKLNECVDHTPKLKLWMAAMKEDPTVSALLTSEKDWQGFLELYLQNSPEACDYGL
LYPLA2 counter: LYPLA2 (human) inhibition in PME1 counter-screen | recombinant LYPLA2, FP-Rh probe fluorescence polarization | inhibition, % at 5.9 µM | hit rate 0.38% among 320,000;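 active means inhibition above the screen-wide mean plus 3 SD, limit set per campaign, cut at about 26% in these data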;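 further: 0% = LYPLA2 with DMSO and 100% = wells lacking LYPLA2 enzyme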
Target sequence (O95372 whole entry, looked up): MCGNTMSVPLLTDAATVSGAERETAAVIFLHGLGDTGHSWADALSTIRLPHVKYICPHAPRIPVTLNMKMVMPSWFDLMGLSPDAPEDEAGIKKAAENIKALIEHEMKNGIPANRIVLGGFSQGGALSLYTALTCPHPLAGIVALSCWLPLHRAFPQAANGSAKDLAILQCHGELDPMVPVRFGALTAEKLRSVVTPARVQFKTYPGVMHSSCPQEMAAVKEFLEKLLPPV
GSTO1 confirm: GSTO1 (human) inhibition, confirmation | shares compounds with GSTO1 counter | hit rate 54% among 2,400 | inhibition, % at 5.96 µM | AID 2176 | recombinant GSTO1, probe fluorescence polarization;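 active means inhibition above the primary screen's cutoff, its mean inhibition plus 3 SD, cut at about 35% in these data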;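 further: loss of polarization as inhibitors block binding of rhodamine sulfonate ester activity probe; 0% = GSTO1 with DMSO and 100% = wells lacking GSTO1 enzyme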
GSTO1 ABPP inh: GSTO1 (human) inhibition by gel ABPP; hit rate 30% among 130; shares compounds with GSTO1 counter; AID 463110; recombinant GSTO1, gel ABPP SE-Rh probe fluorescence; inhibition, % at 1 µM;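 active means inhibition of the enzyme GSTO1 above about 75%, limit read from the data; inactive means inhibition below that limit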
* = called active by the depositor.

Results for Nc1ccc(Oc2ccc3c(c2)C(=O)N(CC2CCCO2)C3=O)cc1 (centres undefined) ?
LYPLA1 counter: -4.7; PAD4 inh: -4.3; Fam108B inh: -0.6; PME-1 primary: 4.5; GSTO1 counter: 3.7; LYPLA2 counter: 0.5

How did O=C1c2cccc(Cl)c2C(=O)c2c1cccc2N1CCCC1 do in these assays?
LYPLA1 counter: 1.8; PAD4 inh: -9.7; Fam108B inh: 3.7; PME-1 primary: 11.5; GSTO1 counter: 44.2*; LYPLA2 counter: 11.8; GSTO1 confirm: 7.1

What do the screens show for `COc1ccc(C2CC(c3cccs3)=NN2S(C)(=O)=O)cc1` (centres undefined)?
LYPLA1 counter: -0.3; PAD4 inh: 2.3; Fam108B inh: -2.7; PME-1 primary: 7.5; GSTO1 counter: -0.2; LYPLA2 counter: 4.1

What do the screens show for `O=C(NCCCN1CCCC1=O)C1CCN(S(=O)(=O)c2c(Cl)cccc2Cl)CC1`?
LYPLA1 counter: -3.1; PAD4 inh: 0.2; Fam108B inh: 0.2; PME-1 primary: 2.9; GSTO1 counter: 2.0; LYPLA2 counter: 2.7

How did O=C(NC1CCCCC1)C(c1ccccc1F)N(Cc1ccco1)C(=O)c1ccccn1 (centres undefined) do in these assays?
LYPLA1 counter: 0.5; PAD4 inh: -3.8; Fam108B inh: 2.2; PME-1 primary: -3.8; GSTO1 counter: 37.8*; LYPLA2 counter: -3.5; GSTO1 confirm: 7.0

Results for O=C(OCC(=O)N1CCN(c2ccccc2)CC1)C1=COCCO1 ?
LYPLA1 counter: 3.4; PAD4 inh: 4.3; Fam108B inh: 4.2; PME-1 primary: -2.9; GSTO1 counter: 67.1*; LYPLA2 counter: 3.1; GSTO1 confirm: 34.2

Results for CC(C)NC1=C(Cl)C(=O)c2ccccc2C1=O ?
LYPLA1 counter: 1.8; PAD4 inh: -14.7; Fam108B inh: 3.4; PME-1 primary: -0.4; GSTO1 counter: 64.9*; LYPLA2 counter: -0.3; GSTO1 confirm: 13.6

Results for N=c1oc2cc(O)ccc2cc1C(=O)Nc1ccccn1 ?
LYPLA1 counter: -1.4; PAD4 inh: -0.9; Fam108B inh: -0.7; PME-1 primary: -4.5; GSTO1 counter: 7.4; LYPLA2 counter: -0.5

How did COc1ccc(S(=O)(=O)Nc2ccc3c(c2)CC(=O)N([C@@H](C)CO)C[C@H](C)[C@@H](CN(C)S(=O)(=O)c2ccc(F)cc2)O3)cc1 do in these assays?
PAD4 inh: -2.9

Results for O=C(CC1OC(=O)c2ccccc21)Nc1cc(Cl)ccc1N1CCOCC1 (centres undefined) ?
PAD4 inh: -4.8

Results for O=C1C(Cl)=C(Nc2ccccc2)C(=O)c2ccccc21 ?
LYPLA1 counter: 2.2; PAD4 inh: 1.6; Fam108B inh: 11.9; PME-1 primary: 10.7; GSTO1 counter: 101.8*; LYPLA2 counter: 6.0; GSTO1 confirm: 89.7*

How did CCOC(=O)c1c(CC(C)C)csc1NC(=O)C(C)C do in these assays?
LYPLA1 counter: -3.4; PAD4 inh: -7.8; Fam108B inh: -3.4; PME-1 primary: -2.4; GSTO1 counter: 1.9; LYPLA2 counter: -5.0

Results for NC(=O)C1(C(N)=O)OC1c1ccc(Cl)c(Cl)c1 (centres undefined) ?
LYPLA1 counter: 0.2; PAD4 inh: -1.9; Fam108B inh: 1.2; PME-1 primary: -3.7; GSTO1 counter: 65.5*; LYPLA2 counter: -1.3; GSTO1 confirm: 76.9*; GSTO1 ABPP inh: 30.0

Results for O=C(c1ccc(F)cc1F)N1CCN(S(=O)(=O)c2ccc3c(c2)OCCO3)CC1 ?
LYPLA1 counter: 1.9; PAD4 inh: -4.1; PME-1 primary: 0.2; LYPLA2 counter: -0.2

How did CCN1CCN(C2=C(NS(=O)(=O)c3ccc(NC(C)=O)cc3)C(=O)c3ccccc3C2=O)CC1 do in these assays?
LYPLA1 counter: 6.2; PAD4 inh: -6.0; Fam108B inh: 1.0; PME-1 primary: 5.2; GSTO1 counter: 50.4*; LYPLA2 counter: 4.2; GSTO1 confirm: 14.8

Results for COC(=O)CCCC1=CC2=C(c3ccccc3)C(=O)C(C)(OC(=O)C3CCCC3)C(=O)C2=CN1Cc1ccc2c(c1)OCO2 (centres undefined) ?
LYPLA1 counter: -5.0; PAD4 inh: -0.4; Fam108B inh: 0.7; PME-1 primary: -3.6; GSTO1 counter: 48.2*; LYPLA2 counter: -5.3; GSTO1 confirm: 13.4

How did O=C(NC1CCCCC1)C(c1cccnc1)N(C(=O)CCl)c1ccccc1Cl (centres undefined) do in these assays?
LYPLA1 counter: 2.4; PAD4 inh: -1.7; Fam108B inh: 0.6; PME-1 primary: 5.0; GSTO1 counter: 87.7*; LYPLA2 counter: 7.7; GSTO1 confirm: 83.5*; GSTO1 ABPP inh: 40.0

Results for Cc1cccc(-c2noc(C(C)NC(=O)c3ccco3)n2)c1 (centres undefined) ?
LYPLA1 counter: 2.5; PAD4 inh: 0.5; Fam108B inh: 0.8; PME-1 primary: -2.5; GSTO1 counter: 0.1; LYPLA2 counter: -1.7

What do the screens show for `CCN(c1ccc(NC(=O)COC(=O)CCC(=O)c2ccc(F)cc2)cc1)C(C)C`?
LYPLA1 counter: 2.6; PAD4 inh: -3.3; Fam108B inh: -1.3; PME-1 primary: 4.5; GSTO1 counter: 38.5*; LYPLA2 counter: 0.2; GSTO1 confirm: 23.9

Results for Cc1cc(=O)n2[nH]c(-c3ccc(C(C)(C)C)cc3)cc2n1 ?
LYPLA1 counter: -1.3; PAD4 inh: 0.9; Fam108B inh: 0.3; PME-1 primary: -22.8; GSTO1 counter: 1.0; LYPLA2 counter: 2.9

Results for COc1ccc(N2CCN(CC(=O)Nc3cccc(S(=O)(=O)N4CCOCC4)c3)CC2)cc1 ?
LYPLA1 counter: -1.4; PAD4 inh: -4.0; Fam108B inh: 0.2; PME-1 primary: 5.5; GSTO1 counter: 5.4; LYPLA2 counter: 4.0

Results for O=C1c2ccccc2NC(c2ccco2)N1O (centres undefined) ?
LYPLA1 counter: 2.1; PAD4 inh: -4.2; Fam108B inh: -4.9; PME-1 primary: -2.7; GSTO1 counter: 6.9; LYPLA2 counter: 5.2

Results for COc1ccc([C@@H]2OC2(C(N)=O)C(N)=O)cc1 ?
LYPLA1 counter: -1.5; PAD4 inh: -5.8; Fam108B inh: -3.2; PME-1 primary: 1.3; GSTO1 counter: -5.4; LYPLA2 counter: 0.9

How did Nc1ccc2nn(-c3ccc(F)cc3)nc2c1 do in these assays?
LYPLA1 counter: -5.0; PAD4 inh: -3.9; Fam108B inh: 2.3; PME-1 primary: -2.8; GSTO1 counter: 43.3*; LYPLA2 counter: -4.5; GSTO1 confirm: 47.6*

Results for O=[N+]([O-])c1cc(S(=O)(=O)N2CCCC2)ccc1NN=C1CCCCC1 ?
LYPLA1 counter: -1.3; PAD4 inh: 6.8; Fam108B inh: -2.0; PME-1 primary: 2.2; GSTO1 counter: -2.7; LYPLA2 counter: 6.5

Screening results deposited in PubChem by The Scripps Research Institute Molecular Screening Center.
